Measurements reported in article PMC5540273 (PLoS ONE, 2017).

Legend:
Settings in all cases: concentration: 1 μM, replicates: in singlicate; n = 1
ERK1 = tested on: T1, ERK1
T1 construct: gene MAPK3

ERK2 = tested on: T2, ERK2
T2 construct: gene MAPK1

ERK3 = tested on: T3, ERK3
T3 construct: gene MAPK6

ERK4 = tested on: T4, ERK4
T4 construct: gene MAPK4

ERK5 = tested on: T5, ERK5
T5 construct: gene MAPK7

ERK8 = tested on: T6, ERK8
T6 construct: gene MAPK15

ERN1 = tested on: ERN1
FAK = tested on: T7, FAK
T7 construct: gene PTK2

FER = tested on: FER
FES = tested on: FES
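Further: KINOMEscan kinase panel screen.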

| SMILES | %Inh (ERK1) [%] | %Inh (ERK2) [%] | %Inh (ERK3) [%] | %Inh (ERK4) [%] | %Inh (ERK5) [%] | %Inh (ERK8) [%] | %Inh (ERN1) [%] | %Inh (FAK) [%] | %Inh (FER) [%] | %Inh (FES) [%] |
| --- | --- | --- | --- | --- | --- | --- | --- | --- | --- | --- |
| N#CC1(c2cccc(C(=O)Nc3cccc(Oc4ccc5nc(NC(=O)C6CC6)sc5n4)c3)c2)CC1 | 0 | 0 | 0 | 0 | 0 | 29 | 0 | 17 | 22 | 0 |
| CCn1c(-c2nonc2N)nc2c(-c3ccccc3)ncc(OCCCN)c21.O=C(O)C(F)(F)F.O=C(O)C(F)(F)F [GSK260205] | 0 | 0 | 0 | 0 | 0 | 0 | 11 | 0 | 10 | 0 |
| CN(C)c1ncnc2nc[nH]c12 [SKF-31736] | 0 | 0 | 0 | 0 | 0 | 14 | 48 | 0 | 0 | 0 |
| N#Cc1cnc2cc(-c3cnc(CNCCN4CCOCC4)s3)ccc2c1Nc1ccc(Oc2ccccc2)cc1 [GW664114] | 0 | 0 | 0 | 48 | 0 | 0 | 21 | 0 | 82 | 94.9 |
| CN(c1ccc2c(c1)nc(NCc1ccccc1)n2C)c1ccnc(Nc2ccc(CS(C)(=O)=O)cc2)n1.Cl [GW811603] | 0 | 3 | 0 | 0 | 1 | 6 | 1 | 23 | 4 | 0 |
| Fc1cc(Cl)ccc1Nc1ccnc2cc(-c3ccc(CN4CCOCC4)o3)ccc12 [GW560109] | 12 | 0 | 0 | 0 | 0 | 19 | 16 | 0 | 6 | 0 |
| O=C(Nc1n[nH]c2cc(-c3cccs3)ccc12)C1CC1 [SB-731284] | 0 | 0 | 0 | 0 | 0 | 85 | 29 | 0 | 0 | 0 |
| Cn1cc(-c2cnc(N)c3c(-c4ccc5c(c4)CCN5C(=O)Cc4ccccc4)csc23)cn1 [GSK2593074] | 0 | 0 | 0 | 0 | 15 | 11 | 28 | 7 | 10 | 14 |
| COc1ccc(NC(=O)c2ccoc2)cc1-c1ccc(C(=O)NCC2CC2)cc1 [GW810437] | 0 | 7 | 0 | 6 | 7 | 0 | 33 | 0 | 0 | 7 |
| Cc1cccc(Nc2nc(NCCN)ncc2C(N)=O)c1 [GSK1292139] | 0 | 0 | 79 | 33 | 0 | 0 | 16 | 5 | 49 | 0 |
| Cc1cccc(Nc2nc(N[C@H]3CCCC[C@H]3N)ncc2C(N)=O)c1.Cl [GSK986310] | 8 | 27 | 27 | 49 | 0 | 0 | 2 | 12 | 84 | 0 |
| COC(=O)Nc1nc2cc(Oc3ccc(NC(=O)Nc4cccc(SC)c4)cc3)ccc2[nH]1.Cl [GW697999] | 0 | 0 | 0 | 8 | 0 | 55 | 0 | 0 | 13 | 0 |
| O=C1NC(=O)C(c2ccccc2Cl)=C1Nc1cccc(Cl)c1 [SB-342409] | 10 | 0 | 68 | 17 | 0 | 61 | 26 | 10 | 0 | 0 |
| COc1cccc(-c2nc(-c3ccccc3)[nH]c2-c2ccncc2)c1 [SB-610250] | 0 | 0 | 4 | 21 | 14 | 0 | 20 | 0 | 0 | 0 |
| CC(C)c1nc(-c2cccc(NS(=O)(=O)c3c(F)cccc3F)c2)c(-c2ccnc(Nc3ccc(N4CCOCC4)nc3)n2)s1.Cl [GSK1723980] | 0 | 0 | 0 | 0 | 0 | 97.9 | 50 | 0 | 49 | 18 |
